Rows were chosen to be rich in hits. Some 2.6% of all compounds tested hit in one or more screens of this group.
PfM18AAP inh: PfM18AAP inhibitors, malaria aminopeptidase, primary screen, biochemical, QFRET, recombinant enzyme; AID 1822, 2009; inhibition, % at 7.35 µM; M18 aspartyl aminopeptidase (Plasmodium falciparum 3D7); actives 1.2% (n = 290,000); H-Glu-NHMec fluorogenic cleavage;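 active = inhibition above the campaign mean inhibition over all tested compounds plus 3 SD, cut at about 28% in these data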;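 also: 0% = plate median of test compound wells and 100% = 2 mM ZnCl2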
Rce1 inhib: yeast Rce1p protease inhibitors, primary screen, biochemical, fluorescence, cell-free homogeneous; CAAX prenyl protease 2 (Saccharomyces cerevisiae (strain ATCC 204508 / S288c)), Q03530; yeast membranes, quenched prenylated peptide cleavage fluorescence; calls only; actives 0.27% (n = 290,000); AID 2563, 2010;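 active = fall in fluorescence gain of 50% or more versus controls, with final raw signal at or below 3038400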;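 also: plate controls were neutral control wells for no effect and wells lacking membranes for full effect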
Target sequence (Q03530 whole entry, looked up): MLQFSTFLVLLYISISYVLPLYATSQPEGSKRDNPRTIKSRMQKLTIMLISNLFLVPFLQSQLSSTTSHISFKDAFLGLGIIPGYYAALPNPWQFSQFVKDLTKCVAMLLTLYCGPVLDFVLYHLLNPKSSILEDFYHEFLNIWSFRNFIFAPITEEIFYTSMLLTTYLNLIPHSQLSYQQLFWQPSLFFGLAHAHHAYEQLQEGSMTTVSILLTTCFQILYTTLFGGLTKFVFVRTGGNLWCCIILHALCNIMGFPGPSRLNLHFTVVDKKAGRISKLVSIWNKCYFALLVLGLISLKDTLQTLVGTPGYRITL
Platelet DG rel: inhibitors of platelet dense granule secretion, primary screen, cell-based, MLPCN, human platelets; human platelet-rich plasma, SFLLRN dense granule ATP release, luminescence; actives 0.22% (n = 300,000); inhibition, %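 (compounds screened at 7.5 µM in platelet-rich plasma)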; AID 1663, 2009;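 active = mean replicate score, as percent of positive control, at or above 50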
Exocytosis inh: LAMP-1 surface exposure blockers, TALL-104 cells – cell-based, flow cytometry, MLPCN library, primary screen | TALL-104 LAMP-1 surface exposure; cells stimulated with thapsigargin and PMA | inhibition, % at 10 µM | actives 0.66% (n = 360,000);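 active = inhibition above about 55%, limit read from the data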
ABHD5 PLIN5 PPI: ABHD5-PLIN5 interaction inhibitors, primary screen, cell lysate, split luciferase complementation, luminescence | Split G. princeps luciferase complementation, 4 h | inhibition, % at 4 µM | actives 0.78% (n = 360,000) | AID 602281, 2012;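 active = inhibition above the mean inhibition across every tested compound plus 3 SD, cut at about 22% in these data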;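 also: 0% = DMSO only wells and the 100% control is not disclosed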
Exocytosis CP01: inhibitors of lytic granule exocytosis, confirmation, TALL-104 cells, flow cytometry, Cherry Pick01; shares compounds with Exocytosis inh; LAMP-1 externalization; stimulated with PMA plus thapsigargin; inhibition, % at 10 µM; actives 11% (n = 1,500); in the data active = inhibition above about 60%;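 also: 0% = stimulated vehicle wells and 100% = unstimulated wells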
* marks the source's active call; other numbers are inactive results; i = inactive; ? = inconclusive; / = no result shown; + = active, no number.

SMILES	PfM18AAP inh	Rce1 inhib	Platelet DG rel	Exocytosis inh	ABHD5 PLIN5 PPI	Exocytosis CP01
CCOc1ccc2[nH]c3c(N4CCN(c5ccccn5)CC4)ncnc3c2c1	4	i	3	88*	8	10
C=CC1=CCN(S(=O)C(C)(C)C)[C@H]1CCO (stereo not given in full)	/	/	/	1	4	/
COc1ccccc1CNC(=O)c1cc(S(=O)(=O)N2CCCCC2)c[nH]1	-5	i	-28	-2	-11	/
CCOC(=O)c1nnc(-c2ccc(C)cc2)nc1Sc1ccccc1Cl	-8	i	9	79*	2	13
CCN(Cc1ccccc1)S(=O)(=O)c1ccc(C(=O)N(CCCN(C)C)c2nc3c(C)c(C)ccc3s2)cc1	/	+	-8	60*	12	33
Cc1ccc(Nc2nnc(SCC(=O)NC3CCCc4ccccc43)s2)cc1 (stereo not given)	4	i	-8	2	1	/
Cc1ccc2sc(N(CCCN(C)C)C(=O)c3ccc(S(=O)(=O)N(C)C4CCCCC4)cc3)nc2c1C	/	i	-17	62*	9	36
COc1ccc(OC)c(Nc2nc(NCc3ccco3)c3ccccc3n2)c1	4	i	-7	10	11	/
CCOc1ccc2c(c1)nc(SCC(=O)c1ccc(Br)s1)n2C	1	i	0	103*	14	-5
Cc1cc2c(c(=O)n1Cc1cccnc1)C(c1ccccc1)C(C#N)=C(N)O2 (stereo not given)	17	i	5	8	-2	/
O=C(c1ccco1)N1CCC(c2nc(-c3ccccc3Cl)no2)CC1	1	i	1	100*	4	-5
O=c1cc(Cn2ccnc2)c2cc3c(cc2o1)CCC3	5	i	-2	-2	-2	/
CC1CCN(Cc2c(C(=O)N/N=C/c3cc(Br)ccc3O)nnn2-c2nonc2N)CC1	4	i	13	2	-1	/
COc1ccc2[nH]c3c(=O)n(CCN4CCOCC4)cnc3c2c1	-7	i	1	-3	12	/
COC(=O)c1ccc(Cn2c(C)c(C(=O)NCc3cccs3)sc2=O)o1	/	/	/	-1	-3	/
Cc1nn(C(C)C(=O)c2cccc(Cl)c2)c(C)c1[N+](=O)[O-] (stereo not given)	-2	i	0	-1	-1	/
CCNc1nc(-c2sc(NC(=O)C(C)(C)C)nc2C)c(-n2cc(-c3ccccc3)nn2)s1	/	/	/	79*	-10	58
COc1ccc2sc(N(CCCN(C)C)C(=O)c3ccc(S(=O)(=O)N4CCc5ccccc5C4)cc3)nc2c1	/	i	-1	76*	15	84*
COc1cccc(CNc2nc3cc(-c4ccccc4)sc3c(=O)n2C)c1	/	/	/	?	-1	/
Cc1cc(N2CCN(Cc3nc(-c4ccc(Cl)cc4)oc3C)CC2)cc(C)n1	-6	i	-2	5	19	/
Cc1cc(Nc2cc(Cl)cc(Cl)c2)nc(N)n1	-8	/	-2	62*	10	-10
O=C(Nc1cccc(Cl)c1)c1ccc2c(c1)OCCO2	5	i	/	61*	2	-5
COc1ccc(C(=O)Nc2sc3c(c2C(=O)NCc2ccco2)CCCC3)cc1OC	0	i	3	56*	3	5
CCCn1c(C(O)c2cccc(OC)c2)nc2ccccc21 (stereo not given)	-9	i	-3	73*	1	-13
COc1cc(OC)c(Nc2cc(C)nc3nc(C)nn23)cc1Cl	-10	i	8	1	2	/
SMILES	PfM18AAP inh	Rce1 inhib	Platelet DG rel	Exocytosis inh	ABHD5 PLIN5 PPI	Exocytosis CP01
FC(F)(F)COc1nc(N2CCOCC2)nc(N(c2ccccc2)c2ccccc2)n1	3	i	-6	-2	4	/
COc1ccccc1Cc1c(-c2ccc(F)cc2)nc2ccc(Br)cn12	/	/	/	-5	1	/
C=CCOc1ccccc1/C=N/NC(=O)c1ccc(Cl)cc1Cl	-1	i	3	-4	-5	/
CCOC(=O)Cc1csc(-n2sc3ccccc3c2=O)n1	8	i	-5	78*	19	36
Cn1ccc(-c2ccccc2)n1	-5	i	0	-1	2	/
COc1ccccc1C(=O)NNC(=O)c1ccccc1[N+](=O)[O-]	-4	i	5	0	0	/
Cc1cc(C)c2sc(N(CCCN(C)C)C(=O)c3ccc(S(=O)(=O)N4CCCc5ccccc54)cc3)nc2c1	/	i	2	58*	11	47
CCOC(=O)c1c(CSc2cccs2)n(C)c2cc(Br)c(O)c(CN(C)C)c12	-4	i	-5	90*	3	15
CC(C)NCc1cc(Br)ccc1OCc1ccccc1	-2	i	12	-3	3	/
O=C1C(=O)N(Cc2cccs2)c2ccccc21	23	i	-2	62*	4	-2
Cc1ccc2nc(-c3ccc(NC(=O)CSCC(=O)O)cc3)sc2c1	6	i	1	8	11	/
Cc1cnc(C(=O)OCC(=O)c2c(N)n(CC(C)C)c(=O)n(C)c2=O)cn1	/	i	-10	-11	-4	/
CCc1cc2ccccc2nc1SCC(=O)NC1CCCC1	-2	i	-2	79*	-7	-4
CCc1ccc(-c2cc3c(=O)n(CC(=O)NCCCN4CCC(Cc5ccccc5)CC4)nc(C)n3n2)cc1	-5	i	-1	55	10	/
COc1cccc(/C=N/NC(=O)C(=O)N/N=C/c2cccc(OC)c2O)c1O	-12	/	/	0	4	/
CCCCCCCCN1C(=O)[C@H](CC(=O)NCCCOCCCC)C[C@@]2(C(=O)OC)CCCCC=C12	/	/	/	18	-5	/
Cc1cc(C)c2sc(N(CCCN(C)C)C(=O)c3ccc(S(=O)(=O)N4CCc5ccccc5C4)cc3)nc2c1	/	i	8	56*	11	63*
NC(=O)CC(NC(=O)Cc1cccc2ccccc12)c1ccc(N2CCC(Cc3ccccc3)CC2)c([N+](=O)[O-])c1 (stereo not given)	-3	i	-5	60*	-8	-10
CC(C)N(Cc1nc(-c2ccccc2)no1)C(=O)CN1C(=O)c2ccccc2C1=O	-6	i	-1	1	1	/
COc1cc(CN2CCCC(N3CCN(c4ccccc4C)CC3)C2)cc(Cl)c1O (stereo not given)	4	i	-4	57*	-3	-3
C=CCOc1ccc(C(=O)c2ccccc2)c(OCC(=O)NC2(C#N)CCCC2)c1	4	i	-4	61*	7	-13

Source: PubChem (several laboratories)
